Here are results for 61 compounds from PubChem BioAssay AID588676 (Johns Hopkins Ion Channel Center, 2011).

SMILES strings stand for the structures. The whole screen tested about 310,000 compounds, of which about 3,900 (1.3%) were called active.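 The calls were made as follows: active = calcium-response B-score plate-corrected more than 3 library SD below zero, starting fluorescence within 5 deviations, no agonist response on first addition; inactive = the rest.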 The list comes from a sample in which actives are over-represented; it also holds similar structures and randomly drawn compounds.

For this test, the target named is Mas-related G-protein coupled receptor member X1 (Homo sapiens) (UniProt Q96LB2). Put plainly: blockade of BAM8-22-evoked MrgX1 calcium response – HEK293 cells, Fluo-4 calcium flux, primary screen (AID 588676).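 As to B-score: peak minus trough fluorescence over baseline after final BAM8-22 challenge near maximal dose.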 The note with it: Fluo-4, BAM8-22 antagonism, at 10 µM; active compounds read low. On the technique in general: Calcium flux is commonly read through the fluorescence of an indicator in the cells.
Mas-related G-protein coupled receptor member X1 (Homo sapiens), sequence (Q96LB2 whole entry, looked up): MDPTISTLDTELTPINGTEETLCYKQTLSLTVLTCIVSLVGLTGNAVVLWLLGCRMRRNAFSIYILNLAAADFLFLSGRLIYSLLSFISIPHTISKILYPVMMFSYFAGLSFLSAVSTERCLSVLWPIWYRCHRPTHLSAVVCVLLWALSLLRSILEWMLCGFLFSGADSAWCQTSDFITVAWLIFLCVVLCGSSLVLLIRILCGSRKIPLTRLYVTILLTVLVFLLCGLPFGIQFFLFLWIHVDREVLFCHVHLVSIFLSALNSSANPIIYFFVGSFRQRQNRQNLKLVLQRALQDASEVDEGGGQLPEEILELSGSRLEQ
In the case of `CC(OC(=O)CCCOc1ccccc1)C(=O)Nc1ccc(Cl)cn1` (stereo unspecified), the B-score result was “inactive”.

With `Cc1ccc(-n2cnc3ncnc(-c4ccccc4)c32)cc1`, the B-score result was “inactive”.

Take `O=C(NCc1ccncc1)NC12CC3CC(CC(C3)C1)C2`: the B-score result is “inactive”.

Regarding `COc1ccc(C2/C(=C(/O)c3ccc4c(c3)CC(C)O4)C(=O)C(=O)N2Cc2ccncc2)cc1` (stereo unspecified), the B-score entry is “inactive”.

With `CCNC(=O)c1c(O)c2cccc3c2n(c1=O)CC3`, the B-score is -5.85 (active).

`CCOc1ccc(NC(=O)CSc2nc3c(c(=O)n2-c2ccccc2OC)SCC3)cc1`: the B-score entry was “inactive”.

For `Clc1ccc(CN2CCN(/N=C/c3cccnc3)CC2)cc1`, the B-score result was “inactive”.

For the compound `Nc1cccc(S(=O)(=O)Nc2ccc(SC(F)F)cc2)c1`, the B-score result was “inactive”.

On to `CNC(=O)c1csc(-c2ccccc2)n1`, for which the B-score entry was “inactive”.

With `COc1ccc([N+](=O)[O-])cc1N(CC(=O)Nc1ccccc1C(=O)N1CCOCC1)S(C)(=O)=O`, the B-score entry was “inactive”.

Regarding `CC(=O)Nc1ccc(NC(=O)COc2ccc(S(=O)(=O)NC(C)c3ccccc3)cc2)cc1` (stereo unspecified), the B-score entry was “inactive”.

With `O=C(c1ccc(Oc2ccc(Cl)cc2)c([N+](=O)[O-])c1)N1CCCC1`, the B-score entry is “inactive”.

As for `Cc1ccc(Cl)c(OCC(=O)N(C)CC(=O)Nc2ccc(N3CCOCC3)cc2)c1`, the B-score result is “inactive”.

As for `COc1ccc(/C=C2\SC(=S)N(CCC(=O)Nc3ccccn3)C2=O)cc1OC`, the B-score entry is “inactive”.

As for `CCCn1c(=O)c2ccccc2n2c(SCC(=O)/C(C#N)=C(\C)N)nnc12`, the B-score was -7.91 (active).

In the case of `CCCC(=O)N1CCC(CCC(=O)NC2CC2)CC1`, the B-score entry was “inactive”.

Regarding `CCOc1ccc(NS(=O)(=O)c2ccc(C(=O)NC3CCN(Cc4ccccc4)CC3)cc2)cc1`, the B-score result was “inactive”.

`Cc1cc2nc(-c3ccc(NC(=O)c4cccnc4)cc3)oc2cc1C`: the B-score entry is “inactive”.

As for `CC(C)(C)c1ccc(/C=C2\Oc3c(ccc(O)c3CN3CCN(CCO)CC3)C2=O)cc1`, the B-score result was “inactive”.

Turning to `COc1ccc(-n2c(SCC(=O)NCc3cccs3)nnc2-c2ccoc2C)cc1`, the B-score result was “inactive”.

In the case of `COC(=O)C1=C(O)/C(=C/c2ccc(OCC(=O)Nc3ccccc3)cc2)N=C1C`, the B-score result was “inactive”.

Regarding `Fc1ccccc1COc1ccccc1CNCc1ccncc1`, the B-score entry is “inactive”.

In the case of `Cc1cc(C)cc(N(CC(=O)NC2CCCC2)C(=O)CCC(=O)Nc2nccs2)c1`, the B-score result is “inactive”.

Regarding `O=C(O)c1ccc(Cn2c(=S)[nH]c3cc(Cl)ccc3c2=O)cc1`, the B-score entry was “inactive”.

With `COc1ccc(-c2nn(C)c(=O)c3ccccc23)cc1CNC(=O)C1CCCCC1`, the B-score result is “inactive”.

As for `c1ccc(COc2ccccc2CNCc2cccnc2)cc1`, the B-score is -6.34 (active).

For `CCOC(=O)c1cc(NC(=O)SCC(=O)O)c(C)nc1C`, the B-score entry is “inactive”.

With `CCn1c(SCC(=O)Nc2ccc(C)cc2)nc2nc3c(cc2c1=O)CCCC3`, the B-score entry is “inactive”.

For the compound `COCCNC(=O)Nc1ccc2nc(-c3ccco3)c(-c3ccco3)nc2c1`, the B-score was -6.82 (active).

Regarding `CCOC(=O)N1CCN(C(=O)COc2ccc(Br)cc2)CC1`, the B-score entry is “inactive”.

Consider `Cc1occc1C(=O)NC1CCCN(Cc2ccc(CC(C)C)cc2)C1` (stereo unspecified), for which the B-score entry was “inactive”.

Turning to `CN1CCN(NC(=O)Nc2ccc(Br)cc2)CC1`, the B-score entry is “inactive”.

Consider `Cc1ccc([C@@H]2CC=C(C(=O)O)[C@H](c3cccc(Cl)c3)N2S(=O)(=O)c2ccc(C)cc2)cc1`, for which the B-score entry is “inactive”.

Turning to `FC(F)Oc1ccc(NC(=S)NCc2ccco2)cc1Cl`, the B-score is -4.6 (active).

As for `CCCCCC(=O)N1CCN(S(=O)(=O)c2ccc3c(c2)OCCCO3)CC1`, the B-score was -12 (active).

With `C/C(=N\NC(=O)Cc1ccc(F)cc1)c1ccc(F)cc1`, the B-score is -8.25 (active).

Take `CN(C)S(=O)(=O)c1cccc(NC(=S)N/N=C/C(=O)c2ccccc2)c1`: the B-score is -6.77 (active).

On to `Cc1ccc(C(=O)COC(=O)CCN2C(=O)C3C4CCC(C4)C3C2=O)cc1C` (stereo unspecified), for which the B-score entry was “inactive”.

Regarding `CN(Cc1ccccc1)C(=O)C(=O)c1cn(CC(=O)N2CCCC2)c2ccccc12`, the B-score entry is “inactive”.

`CCOc1cc(C(=O)Nc2c(C)ccc3nsnc23)cc(OCC)c1OCC`: the B-score result is “inactive”.

Take `O=C(NC(=S)Nc1cccc(-c2ccc(CO)o2)c1)c1cccs1`: the B-score result was “inactive”.

For the compound `O=C(O)CN1c2cccc3cccc(c23)S1(=O)=O`, the B-score result is “inactive”.

As to `Nc1ccc(SCCN2C(=O)c3ccccc3C2=O)cc1`, the B-score entry was “inactive”.

On to `CCSc1sc(CC)cc1C=O`, for which the B-score result is “inactive”.

Consider `N#CCC(=O)NC(=O)NCC1CC1`, for which the B-score entry was “inactive”.

Consider `Cc1ccc(S(=O)(=O)N2CCN(C)CC2)cc1C(=O)NC1CCCCC1`, for which the B-score result was “inactive”.

As to `CCC(C)c1ccccc1N1CC(C(=O)N2CCN(S(=O)(=O)c3ccc(F)cc3)CC2)CC1=O` (stereo unspecified), the B-score was -7.31 (active).

Take `COc1ccc(C2=NN(C(C)=O)C(c3ccccc3)C2)cc1` (stereo unspecified): the B-score result was “inactive”.

With `O=C(C1CC(=O)N(c2ccc(F)cc2)C1)N1CCN(c2ccccc2)CC1` (stereo unspecified), the B-score entry was “inactive”.

For `CCCN(CC(=O)Nc1ccc(C(N)=O)cc1)CC(=O)Nc1ccccc1C`, the B-score result was “inactive”.

As for `Clc1ccc(-c2nnc(-c3ccccc3)nc2N2CCSCC2)cc1`, the B-score result is “inactive”.

Take `CNC(=S)N1CCN(c2ccccn2)CC1`: the B-score result was “inactive”.

`O=S(=O)(NC1CCCC1)c1ccc(-n2cnnn2)cc1`: the B-score entry is “inactive”.

As to `CCOC(=O)c1ccc(NC(=O)c2nc[nH]c2C(=O)N[C@@H](CCCCNC(=O)OC(C)(C)C)C(=O)OC(C)(C)C)cc1`, the B-score entry is “inactive”.

In the case of `Cc1cc(=O)oc2cc(NC(=O)C3CC(=O)N(Cc4ccccc4)C3)ccc12` (stereo unspecified), the B-score is -7.83 (active).

Turning to `O=C(COc1ccc(Cl)cc1)NC(=S)Nc1ccccc1N1CCOCC1`, the B-score is -5.65 (active).

On to `O=C(COc1ccccc1)Nc1ccc(C(=O)N2CCCC2)cc1`, for which the B-score entry was “inactive”.

On to `O=Cc1ccc(OCc2cn3ccccc3n2)cc1`, for which the B-score result is “inactive”.

Consider `O=C(CCn1c(=S)[nH]c2cc3c(cc2c1=O)OCO3)NCc1ccc(Cl)cc1`, for which the B-score result was “inactive”.

As for `COc1ccc(CC(=O)c2ccc(O)cc2O)cc1OC`, the B-score entry is “inactive”.

For `C=CCn1c(=O)c2ccccc2n2c(SCC(=O)N3CCCc4ccccc43)nnc12`, the B-score result was “inactive”.
